Test results from PubChem BioAssay (NCI).
Compounds without any hit were thinned out: in the full panel of roughly 83,000, 20% have a hit.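 A percent growth of 40 corresponds to 60% growth inhibition; 0 means no net growth; -100 means all cells died. Active threshold: below 10.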 Active and inactive are the calls of the source.

Assays:
Assay in all cases: NCI-60 one-dose screen, 48 h (100 = growth as untreated, 0 = no growth, -100 = all killed)
Conditions in all cases: 10 µM unless noted
RPMI-8226 leukemia = system: RPMI-8226 leukemia
OVCAR-8 ovarian = system: OVCAR-8 ovarian
OVCAR-5 ovarian = system: OVCAR-5 ovarian
OVCAR-4 ovarian = system: OVCAR-4 ovarian
SK-OV-3 ovarian = system: SK-OV-3 ovarian
IGROV1 ovarian = system: IGROV1 ovarian
HS 578T breast = system: HS 578T breast
NCI/ADR-RES ovarian = system: NCI/ADR-RES ovarian
T-47D breast = system: T-47D breast
BT-549 breast = system: BT-549 breast
MDA-MB-435 melanoma = system: MDA-MB-435 melanoma
SW-620 colon = system: SW-620 colon
MCF7 breast = system: MCF7 breast
HCT-116 colon = system: HCT-116 colon
HCC-2998 colon = system: HCC-2998 colon
KM12 colon = system: KM12 colon
OVCAR-3 ovarian = system: OVCAR-3 ovarian

Measured: growth

O=C(N/N=C/c1ccc[nH]1)c1[nH]c2ccc(Br)cc2c1-c1ccccc1
inactive: OVCAR-8 ovarian 13% | OVCAR-5 ovarian 43.7% | OVCAR-4 ovarian 33.2% | SK-OV-3 ovarian 36.7% | HS 578T breast 29.5% | NCI/ADR-RES ovarian 14.8% | T-47D breast 14.1% | SW-620 colon 22.8% | HCC-2998 colon 17.2% | KM12 colon 10.4%
active: RPMI-8226 leukemia -1.05% | IGROV1 ovarian 8.52% | BT-549 breast -12.5% | MDA-MB-435 melanoma 2.21% | MCF7 breast 3.98% | HCT-116 colon 0.0164%

CC(=O)c1ccc(Nc2nc(SC(C)C)nc(-c3ccccc3)c2C#N)cc1
inactive: RPMI-8226 leukemia 95% | OVCAR-8 ovarian 95.7% | OVCAR-5 ovarian 100% | OVCAR-4 ovarian 94.9% | SK-OV-3 ovarian 103% | IGROV1 ovarian 89.7% | HS 578T breast 90.6% | NCI/ADR-RES ovarian 92% | T-47D breast 81% | BT-549 breast 118% | MDA-MB-435 melanoma 102% | SW-620 colon 98.6% | HCT-116 colon 97.5% | HCC-2998 colon 123%

N[C@@H](Cc1cn(-c2c3ccccc3nc3ccccc23)nn1)C(=O)O
inactive: RPMI-8226 leukemia 99.9% | OVCAR-8 ovarian 103% | OVCAR-5 ovarian 99.2% | OVCAR-4 ovarian 101% | SK-OV-3 ovarian 87.7% | IGROV1 ovarian 97.5% | HS 578T breast 99.8% | NCI/ADR-RES ovarian 105% | T-47D breast 96.2% | BT-549 breast 117% | MDA-MB-435 melanoma 104% | SW-620 colon 105% | HCT-116 colon 106% | HCC-2998 colon 117%

C#C[C@]1(O)CC[C@H]2[C@@H]3CC=C4c5sc(Nc6ccc(Cl)cn6)nc5CC[C@]4(C)[C@H]3CC[C@@]21C
active: RPMI-8226 leukemia -21.2% | HS 578T breast -2.9%
inactive: OVCAR-8 ovarian 49.6% | OVCAR-5 ovarian 75.8% | OVCAR-4 ovarian 65.3% | SK-OV-3 ovarian 35.9% | IGROV1 ovarian 71.5% | OVCAR-3 ovarian 74.3% | NCI/ADR-RES ovarian 54.1% | BT-549 breast 32.9% | SW-620 colon 29.5% | MCF7 breast 17.6% | HCT-116 colon 34.5% | HCC-2998 colon 80% | KM12 colon 38.9%

Nc1nc(N)c2c(n1)NC(c1ccc(C(F)(F)F)cc1)CC(c1ccc(Nc3nc(NCCO)nc(Nc4ccc(Cl)cc4)n3)cc1)=N2 (stereo not given)
active: RPMI-8226 leukemia -36.9% | OVCAR-8 ovarian -26.1% | OVCAR-5 ovarian -88.7% | OVCAR-4 ovarian -9.44% | SK-OV-3 ovarian -26% | IGROV1 ovarian -67.7% | OVCAR-3 ovarian -20.9% | HS 578T breast -10.5% | NCI/ADR-RES ovarian -29.3% | BT-549 breast -28.7% | MDA-MB-435 melanoma -61.5% | SW-620 colon -66.6% | HCT-116 colon -85.3% | HCC-2998 colon -86.6% | KM12 colon -65.3%

CS(=O)(=O)c1ccc(-c2nc3ccccn3c2/C=N/Nc2nc(-c3ccc(Cl)cc3)cs2)cc1
inactive: RPMI-8226 leukemia 82.2% | OVCAR-8 ovarian 98% | OVCAR-5 ovarian 104% | OVCAR-4 ovarian 105% | SK-OV-3 ovarian 140% | IGROV1 ovarian 115% | HS 578T breast 107% | NCI/ADR-RES ovarian 104% | T-47D breast 78% | BT-549 breast 103% | MDA-MB-435 melanoma 96.8% | SW-620 colon 113% | MCF7 breast 91.6% | HCT-116 colon 101% | HCC-2998 colon 125% | KM12 colon 112%

CS(=O)(=O)Nc1ccc(-c2nn(-c3ccc(S(C)(=O)=O)cc3)cc2/C=C/C(=O)c2ccc(NC(=O)CO[N+](=O)[O-])cc2)cc1
inactive: RPMI-8226 leukemia 111% | OVCAR-8 ovarian 101% | OVCAR-5 ovarian 103% | OVCAR-4 ovarian 106% | SK-OV-3 ovarian 99.7% | IGROV1 ovarian 105% | HS 578T breast 122% | NCI/ADR-RES ovarian 97.3% | T-47D breast 102% | BT-549 breast 98.7% | MDA-MB-435 melanoma 106% | SW-620 colon 113% | MCF7 breast 94.5% | HCT-116 colon 103% | HCC-2998 colon 101% | KM12 colon 106%

COc1cc(N=Cc2sc(Nc3nccs3)nc2O)cc(OC)c1OC
inactive: RPMI-8226 leukemia 81.6% | OVCAR-8 ovarian 81.2% | OVCAR-5 ovarian 103% | OVCAR-4 ovarian 82.9% | SK-OV-3 ovarian 104% | IGROV1 ovarian 66% | HS 578T breast 80.5% | NCI/ADR-RES ovarian 78.4% | T-47D breast 89.3% | BT-549 breast 93.6% | MDA-MB-435 melanoma 87.9% | SW-620 colon 97.3% | MCF7 breast 71.5% | HCT-116 colon 94.2% | HCC-2998 colon 111% | KM12 colon 89.9%

CCCC(=O)NC(c1cccnc1)c1cc(C)c2cccnc2c1O (stereo not given)
inactive: RPMI-8226 leukemia 53.5% | OVCAR-8 ovarian 14% | OVCAR-5 ovarian 53.6% | OVCAR-4 ovarian 29.7% | SK-OV-3 ovarian 43.4% | IGROV1 ovarian 30.6% | HS 578T breast 71.8% | NCI/ADR-RES ovarian 23.7% | BT-549 breast 69.5% | MDA-MB-435 melanoma 59.7% | SW-620 colon 33.4% | HCC-2998 colon 64.1% | KM12 colon 38.4%
active: OVCAR-3 ovarian -0.275% | HCT-116 colon 8.73%

N[C@@H](Cc1cn(-c2ccnc3ccccc23)nn1)C(=O)O
inactive: RPMI-8226 leukemia 106% | OVCAR-8 ovarian 104% | OVCAR-5 ovarian 101% | OVCAR-4 ovarian 109% | SK-OV-3 ovarian 101% | IGROV1 ovarian 102% | HS 578T breast 109% | NCI/ADR-RES ovarian 103% | T-47D breast 101% | BT-549 breast 118% | MDA-MB-435 melanoma 106% | SW-620 colon 104% | MCF7 breast 101% | HCC-2998 colon 104%

CN(C)CCCNc1c2ccccc2nc2c1oc1ccc(Cl)cc12
active: SW-620 colon 9.93% | MCF7 breast -25.7% | HCC-2998 colon -43.7%
inactive: RPMI-8226 leukemia 14.4% | OVCAR-8 ovarian 25.4% | OVCAR-5 ovarian 51.6% | OVCAR-4 ovarian 50.6% | SK-OV-3 ovarian 57.6% | IGROV1 ovarian 25.8% | HS 578T breast 47.7% | NCI/ADR-RES ovarian 22% | T-47D breast 63.7% | BT-549 breast 57.9% | MDA-MB-435 melanoma 33.5% | KM12 colon 25.5%

CC(C)(C)OC(=O)N1C(=O)c2c(c3c4ccccc4[nH]c3c3ccc4ccccc4c23)C1=O
inactive: RPMI-8226 leukemia 45.4% | OVCAR-8 ovarian 60.7% | OVCAR-5 ovarian 63.8% | OVCAR-4 ovarian 77.4% | SK-OV-3 ovarian 45.7% | IGROV1 ovarian 52.7% | HS 578T breast 49.7% | NCI/ADR-RES ovarian 75.5% | T-47D breast 32.6% | BT-549 breast 61.7% | MDA-MB-435 melanoma 40.3% | SW-620 colon 57.2% | MCF7 breast 34.5% | HCT-116 colon 58.8% | HCC-2998 colon 82.6%

COc1cccc(-c2nn(-c3ccccc3)cc2-c2ccnc(N3CCN(C(=O)Nc4ccc(F)cc4)CC3)c2)c1
active: T-47D breast 3.31%
inactive: RPMI-8226 leukemia 21.4% | OVCAR-8 ovarian 48.8% | OVCAR-5 ovarian 97.6% | OVCAR-4 ovarian 51.2% | SK-OV-3 ovarian 107% | IGROV1 ovarian 79.1% | HS 578T breast 85.8% | NCI/ADR-RES ovarian 33.4% | BT-549 breast 45.8% | MDA-MB-435 melanoma 49.9% | SW-620 colon 74.1% | MCF7 breast 57.7% | HCT-116 colon 54.9% | HCC-2998 colon 95.4%

COc1cc(-c2nc3ccc(-c4nnc(SCC(=O)Nc5ccc(C(=O)/C=C/c6ccc(Cl)cc6)cc5)o4)cc3[nH]2)cc(OC)c1OC
inactive: RPMI-8226 leukemia 57.2% | OVCAR-8 ovarian 92.5% | OVCAR-5 ovarian 99.2% | OVCAR-4 ovarian 100% | SK-OV-3 ovarian 121% | IGROV1 ovarian 81.6% | HS 578T breast 87.9% | NCI/ADR-RES ovarian 106% | T-47D breast 80.4% | BT-549 breast 84.4% | MDA-MB-435 melanoma 99% | SW-620 colon 100% | MCF7 breast 59.1% | HCT-116 colon 81.5% | HCC-2998 colon 120% | KM12 colon 90.9%

COc1ccc(/C=C/C(=O)c2ccc(NC(=O)CSc3nnc(-c4ccc5nc(-c6ccc(Cl)cc6)[nH]c5c4)o3)cc2)cc1
inactive: RPMI-8226 leukemia 64.4% | OVCAR-8 ovarian 79.5% | OVCAR-5 ovarian 107% | OVCAR-4 ovarian 103% | SK-OV-3 ovarian 106% | IGROV1 ovarian 95.3% | HS 578T breast 94.7% | NCI/ADR-RES ovarian 107% | T-47D breast 78% | BT-549 breast 85% | MDA-MB-435 melanoma 98.1% | SW-620 colon 106% | MCF7 breast 79.7% | HCT-116 colon 93.4% | HCC-2998 colon 118% | KM12 colon 99.7%

Nc1cc(-c2c[nH]c3ccc(F)cc23)nc2cc(-c3c[nH]c4ccc(F)cc34)nn12
inactive: RPMI-8226 leukemia 30.7% | OVCAR-8 ovarian 89.8% | OVCAR-5 ovarian 115% | OVCAR-4 ovarian 96.1% | SK-OV-3 ovarian 135% | IGROV1 ovarian 94.8% | OVCAR-3 ovarian 94.4% | HS 578T breast 112% | NCI/ADR-RES ovarian 93% | BT-549 breast 103% | MDA-MB-435 melanoma 64.2% | MCF7 breast 37% | HCC-2998 colon 72.5% | KM12 colon 40.6%
active: SW-620 colon 4.64%

Cc1cc2nc3c4cc(Cl)ccc4n(CC(=S)NCCN(C)C)c3nc2cc1C
inactive: HS 578T breast 51.4% | T-47D breast 61.7% | BT-549 breast 75%
active: RPMI-8226 leukemia -19.6% | OVCAR-8 ovarian -66.9% | OVCAR-5 ovarian -42.6% | OVCAR-4 ovarian -24.1% | SK-OV-3 ovarian -16.4% | OVCAR-3 ovarian -47% | NCI/ADR-RES ovarian -56.4% | MDA-MB-435 melanoma -92.4% | SW-620 colon -91.4% | MCF7 breast -81.5% | HCT-116 colon -94.2% | HCC-2998 colon -82.9% | KM12 colon -60.2%

COc1cc(/C=C/C(=O)c2ccc(C)cc2)ccc1Oc1nc(NCCO)nc(N2CCOCC2)n1
inactive: OVCAR-8 ovarian 76.1% | OVCAR-5 ovarian 83.6% | OVCAR-4 ovarian 80.6% | SK-OV-3 ovarian 95.9% | OVCAR-3 ovarian 75.1% | HS 578T breast 79.9% | NCI/ADR-RES ovarian 54.1% | T-47D breast 92.4% | MDA-MB-435 melanoma 33.1% | HCC-2998 colon 93.8% | KM12 colon 20.2%
active: RPMI-8226 leukemia -18.3% | BT-549 breast -58.8% | SW-620 colon 3.05% | MCF7 breast 9.07% | HCT-116 colon -77.2%

Cc1c(NC(=O)CSc2nc3sc4c(c3c(=O)n2-c2ccc(Cl)cc2)CCCC4)c(=O)n(-c2ccccc2)n1C
inactive: RPMI-8226 leukemia 86.7% | OVCAR-8 ovarian 97.1% | OVCAR-5 ovarian 99.6% | OVCAR-4 ovarian 91.9% | SK-OV-3 ovarian 93.8% | IGROV1 ovarian 84.9% | HS 578T breast 88.3% | NCI/ADR-RES ovarian 101% | T-47D breast 90.1% | BT-549 breast 93.2% | SW-620 colon 90.6% | MCF7 breast 77.3% | HCT-116 colon 107% | HCC-2998 colon 110% | KM12 colon 98.7%
